Measured values published in the supplement of paper PMC11555231.

Target: PADI4, Q9UM07
Assay: log2 enrichment score relative to parent PADI4_3 peptide (binding to PADI4); higher = tighter binding than parent
Conditions: CaCl2: 10 mM
Description: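 Deep mutational scan of the cyclic peptide PADI4_3 (ClAc-D-Tyr1 initiator, thioether-cyclised to Cys12, C-terminal Gly plus HA tag, mRNA-displayed). Positions 2-11 were each randomised by NNK codons; Met was reprogrammed as N-methyl-alanine (MeA). One round of equilibrium panning against bead-immobilised human PADI4 (100 nM, 10 mM CaCl2, RT). Log2 enrichment (bound/input frequency) relative to the parent sequence (0 = parent), mean of three independent selections.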

Sequence of PADI4, Q9UM07 (Q9UM07 whole entry): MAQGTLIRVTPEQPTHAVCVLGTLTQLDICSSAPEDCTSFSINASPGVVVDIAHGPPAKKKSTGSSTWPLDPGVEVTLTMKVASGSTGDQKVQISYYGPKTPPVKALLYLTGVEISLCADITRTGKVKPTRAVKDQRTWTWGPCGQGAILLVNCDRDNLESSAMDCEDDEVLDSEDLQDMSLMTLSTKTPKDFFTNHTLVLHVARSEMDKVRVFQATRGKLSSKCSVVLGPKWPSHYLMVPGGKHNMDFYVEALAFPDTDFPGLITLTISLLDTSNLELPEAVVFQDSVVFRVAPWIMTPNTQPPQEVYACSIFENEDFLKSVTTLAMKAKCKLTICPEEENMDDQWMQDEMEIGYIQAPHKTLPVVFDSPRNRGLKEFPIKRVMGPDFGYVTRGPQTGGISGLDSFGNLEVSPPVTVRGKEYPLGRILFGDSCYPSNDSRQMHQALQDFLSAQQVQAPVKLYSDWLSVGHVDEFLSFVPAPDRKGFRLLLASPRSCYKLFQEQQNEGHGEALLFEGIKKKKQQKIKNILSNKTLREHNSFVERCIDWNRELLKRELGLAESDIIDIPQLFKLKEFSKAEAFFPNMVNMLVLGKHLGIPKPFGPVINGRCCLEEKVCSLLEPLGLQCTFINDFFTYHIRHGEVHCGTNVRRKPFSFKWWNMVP

Binder	log2 enrichment score
YRDHAYRHPKYCG [PADI4_3_H5A H5A]	-2.12
YRDHHYPHPKYCG [PADI4_3_R7P R7P]	-4.46
YRDLHYRHPKYCG [PADI4_3_H4L H4L]	-1.52
YRDHHYRVPKYCG [PADI4_3_H8V H8V]	-3.3
YIDHHYRHPKYCG [PADI4_3_R2I R2I]	-1.38
YRPHHYRHPKYCG [PADI4_3_D3P D3P]	-2.96
YRDHLYRHPKYCG [PADI4_3_H5L H5L]	-3.61
YRDHHYRPPKYCG [PADI4_3_H8P H8P]	-4.28
YRLHHYRHPKYCG [PADI4_3_D3L D3L]	-2.88
YRVHHYRHPKYCG [PADI4_3_D3V D3V]	-3.7
YRIHHYRHPKYCG [PADI4_3_D3I D3I]	-4.17
YRDHHYRHAKYCG [PADI4_3_P9A P9A]	-1.66
YRDVHYRHPKYCG [PADI4_3_H4V H4V]	-2.6
YRDHHYRHPIYCG [PADI4_3_K10I K10I]	2.81
YRDHHFRHPKYCG [PADI4_3_Y6F Y6F]	-0.749
YRDIHYRHPKYCG [PADI4_3_H4I H4I]	-2.05
YRDHHYRHPKICG [PADI4_3_Y11I Y11I]	-3.77
YRDHHYRIPKYCG [PADI4_3_H8I H8I]	-3.37
YRDHVYRHPKYCG [PADI4_3_H5V H5V]	-3
YRDHHYLHPKYCG [PADI4_3_R7L R7L]	-2.09

Binder	log2 enrichment score
YRDHHYRHLKYCG [PADI4_3_P9L P9L]	-2.12
YRDHHYRHPLYCG [PADI4_3_K10L K10L]	0.693
YFDHHYRHPKYCG [PADI4_3_R2F R2F]	-2.57
YRDHHVRHPKYCG [PADI4_3_Y6V Y6V]	-2.3
YRDHHYIHPKYCG [PADI4_3_R7I R7I]	-1.67
YRDHHYRLPKYCG [PADI4_3_H8L H8L]	-3.01
YRDHHYRFPKYCG [PADI4_3_H8F H8F]	-3.69
YRDHHPRHPKYCG [PADI4_3_Y6P Y6P]	-2.49
YLDHHYRHPKYCG [PADI4_3_R2L R2L]	-0.745
YRDHHYRHPVYCG [PADI4_3_K10V K10V]	2.58
YRDHFYRHPKYCG [PADI4_3_H5F H5F]	-4.31
YRDHHYRHPKLCG [PADI4_3_Y11L Y11L]	-3.94
YRDHHYRHPPYCG [PADI4_3_K10P K10P]	-3.67
YRFHHYRHPKYCG [PADI4_3_D3F D3F]	-4.36
YPDHHYRHPKYCG [PADI4_3_R2P R2P]	-2.67
YRDHHYRHPKPCG [PADI4_3_Y11P Y11P]	-4.34
YRAHHYRHPKYCG [PADI4_3_D3A D3A]	-2.97
YRDHHYRHPAYCG [PADI4_3_K10A K10A]	-1.7
YRDHHYRHVKYCG [PADI4_3_P9V P9V]	-1.8
YRDHHYRHIKYCG [PADI4_3_P9I P9I]	-1.78

Binder	log2 enrichment score
YRDPHYRHPKYCG [PADI4_3_H4P H4P]	-2.66
YRDHHYRHPKACG [PADI4_3_Y11A Y11A]	-4.24
YRDHPYRHPKYCG [PADI4_3_H5P H5P]	-3.95
YVDHHYRHPKYCG [PADI4_3_R2V R2V]	-1.2
YRDHHYRHPFYCG [PADI4_3_K10F K10F]	-0.468
YRDHHYAHPKYCG [PADI4_3_R7A R7A]	0.206
YRDHHLRHPKYCG [PADI4_3_Y6L Y6L]	-1.7
YRDHHYRHFKYCG [PADI4_3_P9F P9F]	-2.05
YRDHHYRHPKVCG [PADI4_3_Y11V Y11V]	-4.2
YRDHHYFHPKYCG [PADI4_3_R7F R7F]	-0.962
YRDHHIRHPKYCG [PADI4_3_Y6I Y6I]	-2.71
YADHHYRHPKYCG [PADI4_3_R2A R2A]	-2.77
YRDHHARHPKYCG [PADI4_3_Y6A Y6A]	-1.95
YRDHHYRAPKYCG [PADI4_3_H8A H8A]	-3.62
YRDHHYRHPKFCG [PADI4_3_Y11F Y11F]	-2.66
YRDHHYRHPKYCG [PADI4_3_P9P P9P]	0
YRDAHYRHPKYCG [PADI4_3_H4A H4A]	-1.88
YRDHIYRHPKYCG [PADI4_3_H5I H5I]	-3.45
YRDHHYVHPKYCG [PADI4_3_R7V R7V]	-1.6
